Screening results as filed in PubChem BioAssay.
aSyn 5UTR inh – MLPCN primary screen, SNCA 5' untranslated region; alpha-synuclein 5'UTR reporter, inhibitor activity; inhibition, % (tested at 7.5 µM); actives 0.82% (n = 300,000); in the data active means inhibition above about 60%;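 further: H4 neuroglioblastoma cells stably carrying SNCA 5'UTR luciferase fusion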
APP transl inh – APP translation inhibition | AID 1285 | actives 0.82% (n = 190,000) | inhibition, % at 2 µM | SH-SY5Y APP 5'UTR-luciferase reporter, luminescence;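 active means inhibition above a set limit, derived from the sample mean plus 3 SD, cut at about 45% in these data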
IEC-6 cytotox – IEC-6 cytotoxicity, counter-screen for KLF5 inhibitors. luminescence viability. inhibition, % at 5 µM. actives 0.78% (n = 290,000). AID 1825; in the data active means inhibition above about 22%
Ba/F3 V617F tox – loss of viability in JAK2V617F-driven Ba/F3 cells. Ba/F3 EpoR-JAK2V617F viability, ATP luminescence. inhibition, % at 5.6 µM. actives 1.1% (n = 220,000);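 active means inhibition above the campaign mean plus 3 SD over all tested compounds, cut at about 24% in these data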;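 further: cytokine-independent growth of Ba/F3 cells driven by EpoR plus mutant JAK2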
BaF3 tox – parental Ba/F3 viability inhibition as JAK2V617F counter-screen; CellTiter-Glo ATP luminescence; inhibition, % at 5.6 µM; actives 1.1% (n = 220,000); AID 1486;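 active means inhibition above a per-campaign cutoff, the mean inhibition of all tested compounds plus 3 SD, cut at about 27% in these data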
KLF5 inh – suppresses KLF5 promoter-driven expression | DLD-1 KLF5 promoter-luciferase reporter, luminescence | inhibition, % at 5 µM | actives 0.23% (n = 290,000);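 active means inhibition above a per-plate limit of that plate's mean compound inhibition plus 3 SD, cut at about 60% in these data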;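 further: higher means less KLF5 promoter-driven luciferase light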
Hits are given with their value; i = inactive; nt = no result given. Sampled rows, rich in hits. Any-hit rate of the full collection: about 2.2%.

SMILES | aSyn 5UTR inh | APP transl inh | IEC-6 cytotox | Ba/F3 V617F tox | BaF3 tox | KLF5 inh
CC(=O)Nc1cccc(NC(=O)C(=O)c2cn(CC(=O)N3CCCCC3)c3ccccc23)c1 | i | i | i | i | i | i
CCc1ccc(C(=O)/C=C/c2ccc([N+](=O)[O-])o2)cc1 | i | 54 | i | i | i | i
O=C(CS(=O)c1ccc(C(F)(F)F)cc1[N+](=O)[O-])Oc1ccccc1 (stereo not drawn) | i | i | i | 53 | 48 | i
COc1ccc(C(=O)N/N=C/C(Br)=C/c2ccccc2)cc1 | i | i | i | i | i | i
COC(=O)Nc1nc2ccc(C(=O)c3cccs3)cc2[nH]1 | i | nt | nt | nt | nt | nt
CC1=CC(C)(C)N2C(=O)C(=O)c3cc(OC(=O)c4ccco4)cc1c32 | i | 66 | 88 | 69 | 53 | i
C#CC[N+](C)(C)CCCCCCCCCCCC | 77 | i | i | 80 | 76 | i
CN(C)c1ccc(C(=S)N2CCN(S(=O)(=O)c3ccccc3)CC2)cc1 | i | nt | i | nt | nt | i
CCN1CCN(Cc2ccc(NC(=O)c3ccc(C)c(NC(=O)c4cccc(-c5cn[nH]c(=O)c5)c4)c3)cc2C(F)(F)F)CC1 | i | nt | i | nt | nt | i
CCN1C(=O)Nc2cccc3cccc1c23 | i | nt | nt | nt | nt | nt
COc1cccc(-c2cccc(NC(=O)C3CCN(C4CCOCC4)CC3)c2)c1 | i | nt | i | nt | nt | i
O=C(C[n+]1cc(-c2ccccc2)n2c1CCC2)c1cccs1 | i | i | i | 26 | 39 | i
CSc1cccc(NC(=S)N2CCC(N(C)C3CCCCCC3)CC2)c1 | i | i | i | i | i | i
Cc1ccc(NC(=O)c2cc(N3C(=O)C=CC3=O)ccc2N2CCOCC2)cc1Cl | i | 77.3 | i | i | i | i
CCN(Cc1ccccc1)C(=O)CCS(=O)(=O)c1ccc2c(c1)n(C)c(=O)c(=O)n2C | i | nt | i | nt | nt | i
N#CCSc1nnc(Nc2ccccc2)s1 | i | i | i | i | i | i
Cc1onc(-c2c(Cl)cccc2Cl)c1C(=O)N/N=C(\N)COc1ccc(Cl)cc1 | 89.3 | i | i | i | i | i
Cc1ccc(C(=O)N2CCOCC2)c(F)c1F | i | i | i | i | 90.1 | i
COc1cc(C(=O)O/N=C2\C=CC(=O)C(C)=C2)cc(OC)c1OC | i | i | i | 49 | 32 | i
Cc1cc(NC(=O)CCC(=O)N(Cc2ccco2)C2(C(=O)NC3CCCC3)CCCCC2)no1 | i | nt | i | nt | nt | i
CCCCn1c(NC(C)=O)c(C#N)c2nc3ccccc3nc21 | i | 52 | i | i | i | i
CCC(=O)Nc1ccc(NC(=S)NC(=O)Cc2ccccc2)cc1 | i | i | i | i | i | i
Cc1nc2cc(NC(=O)c3ccc(Cl)cc3)ccc2n1C | i | nt | i | nt | nt | i
CC(=O)[C@@]1(O)C(C)CC2C3C=C(C)C4=Cc5c(cnn5-c5ccccc5)C[C@]4(C)C3C(O)C[C@@]21C (stereo partly drawn) | 81 | nt | 27 | i | i | i
CCN(CC1CCCO1)C(=O)CCc1nnc(Cc2ccc3c(c2)OCO3)o1 (stereo not drawn) | i | i | i | i | 82 | i
SMILES | aSyn 5UTR inh | APP transl inh | IEC-6 cytotox | Ba/F3 V617F tox | BaF3 tox | KLF5 inh
O=C(Cn1nc(-c2ccccc2)ccc1=O)N1CCCCC1 | i | nt | i | nt | nt | i
CCOc1ccc(N=c2cc(-c3ccc(OC)cc3)oc3ccccc23)cc1 | i | i | i | i | 71 | i
O=C(O)c1ccc(N/N=C/c2ccc(OC(=O)c3cccc(Cl)c3)cc2)cc1 | 76.0 | nt | i | i | i | i
Cc1ccc(C)c(OCC(O)CN2CCC(CN3C(=O)c4cccc5cccc(c45)C3=O)CC2)c1 (stereo not drawn) | i | 69 | i | i | i | i
Nc1c(Cl)ncnc1N/N=C/c1ccccn1 | nt | 92.0 | i | i | i | i
COc1ccc(OC)c(NC(=O)C2CCN(C(=O)C3CC(=O)N(c4ccc(C)cc4)C3)CC2)c1 (stereo not drawn) | i | nt | i | nt | nt | i
CC(=O)NNC(=O)c1[nH]c2ccc(Cl)cc2c1-c1ccccc1 | i | nt | i | i | i | i
CCOc1ccc(-c2cnc3n2CCC3)cc1 | i | 45.7 | i | i | i | i
CCC(=O)NC(c1ccc(C)cc1)c1cc([N+](=O)[O-])c2cccnc2c1O (stereo not drawn) | 64.0 | i | i | i | i | i
CCOc1ccc(-n2c(-c3ccccc3)c[n+]3c2CCCCC3)cc1 | i | i | i | 89 | 70 | i
Cn1c(O)c(N=NC(=O)CNC(=O)c2cccnc2)c2ccccc21 | i | nt | i | nt | nt | i
N#C/C(=C\c1ccncc1)c1nc2c(s1)CCCC2 | i | i | i | i | i | i
CCCCN(Cc1ccccc1)S(=O)(=O)c1ccc2[nH]c(=O)oc2c1 | i | 49 | i | i | i | i
CN1/C(=C\C(=O)CSc2nncn2C)C(C)(C)c2ccccc21 | i | i | i | 36.9 | 47.1 | i
COc1cc(/C=N/NC(=O)c2c(-c3c(Cl)cccc3Cl)noc2C)ccc1OCC(N)=O | i | nt | i | nt | nt | i
O=C(Cc1csc(Nc2nc(=S)[nH]c3ccccc23)n1)NCCCN1CCN(c2ccccc2F)CC1 | 91.5 | i | i | i | i | i
COc1ccc(CCNS(=O)(=O)c2ccc(N3CCCC3=O)cc2)cc1 | i | i | i | i | i | i
COC(=O)c1ccc2c(c1)C(=O)/C(=C/c1ccc(O)cc1)O2 | i | i | i | i | i | i
Nc1ccc2nc(-c3ccc(N)c(Cl)c3)[nH]c2c1 | i | i | i | i | i | i
CN(CC(=O)Nc1ccc(Cl)cc1)c1ccc(S(=O)(=O)N2CCCCC2)cc1[N+](=O)[O-] | i | i | i | i | i | i
COc1ccc(NC2CCCN(C(=O)CN3C(=O)c4ccccc4C3=O)C2)cc1OC (stereo not drawn) | i | nt | i | nt | nt | i
O=C(CC1C(=O)NCCN1CC(c1ccccc1)c1ccccc1)NC1CC1 (stereo not drawn) | i | i | i | i | i | i
O=C(C1=C[C@H](c2ccccc2)C[C@H](OCCCCO)O1)N1CCN(Cc2ccccc2)CC1 | i | i | i | i | i | i
Cc1nn(C(=O)C(C)N2C(=O)c3ccccc3C2=O)c(C)c1Br (stereo not drawn) | i | i | i | i | 94 | i
c1ccc(CC2CCN(c3ncnc4sccc34)CC2)cc1 | i | i | i | 37 | 44 | i
SMILES | aSyn 5UTR inh | APP transl inh | IEC-6 cytotox | Ba/F3 V617F tox | BaF3 tox | KLF5 inh
COc1ccc(O)c(/C=N/NC(=S)Nc2cccc(S(=O)(=O)N(C)C)c2)c1 | 74.1 | 59.8 | i | i | i | i
O=C(CSc1ncn[nH]1)Nc1ccc(Cl)c(S(=O)(=O)N2CCOCC2)c1 | i | i | i | i | i | i
COc1ccc(C2CC(C(F)(F)F)n3nc(C(=O)Nc4c(C)n(C)n(-c5ccccc5)c4=O)c(Cl)c3N2)cc1 (stereo not drawn) | i | i | i | i | i | i
O=C(c1ccc(Cl)cc1)C1CCN(C(=O)c2ccc(F)cc2)CC1 | i | nt | i | nt | nt | i
CC1(C)Cc2c(sc(NC(=O)COc3ccc(Cl)cc3Cl)c2C(N)=O)C(C)(C)N1 | 62 | nt | i | nt | nt | i
N=c1n(CCN2CCOCC2)c2ccccc2n1CC(=O)c1ccc(Cl)c(Cl)c1 | i | i | i | i | i | i
O=C(CNc1ccccc1)N/N=C/c1c(O)ccc2ccccc12 | 69 | nt | i | nt | nt | i
OCCNc1c2ccccc2nc2c(F)c(F)c(F)c(F)c12 | i | 87 | i | i | i | i
CCOC(=O)C1=C(N)n2c(s/c(=C\c3cccs3)c2=O)=C(C(=O)OCC)C1c1cccs1 (stereo not drawn) | i | i | i | 42 | 54 | i
CCCC/C(C)=N/NC(=O)CN(c1ccc(Br)cc1)S(=O)(=O)c1ccccc1 | i | i | i | i | i | i
